# From PubChem
# CYP2C19 inh: blockers of cytochrome P450 2C19 activity – biochemical, luminescence, ADME assay, primary screen | P33261 | 96,000 tested, 21% active | inhibition, % at 5 µM | CYP2C19 Supersomes, luciferin-H EGE luminescence, 30 min;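 active means CYP2C19 inhibition above a set limit at 5 µM in the primary screen, cut at about 50% in these data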;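 further: plate controls were negative control wells for no effect and 2.5 mM tranylcypromine positive control for full effect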
# CYP2C9 act: human CYP2C9 activators, primary screen, biochemical, luminescence. recombinant CYP2C9, luciferin-H conversion; active compounds read high; factor 1 = untreated enzyme, 0 = blocked. activation factor at 5 µM. 96,000 tested, 1.4% active. Cytochrome P450 2C9 (Homo sapiens), P11712. AID 1024, 2008;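 active means activation factor of 2 or more for CYP2C9 at a 5 µM dose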;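 further: 0 = sulfaphenazole-blocked wells and 1 = vehicle-only wells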
# Target sequence (P11712 whole entry, looked up): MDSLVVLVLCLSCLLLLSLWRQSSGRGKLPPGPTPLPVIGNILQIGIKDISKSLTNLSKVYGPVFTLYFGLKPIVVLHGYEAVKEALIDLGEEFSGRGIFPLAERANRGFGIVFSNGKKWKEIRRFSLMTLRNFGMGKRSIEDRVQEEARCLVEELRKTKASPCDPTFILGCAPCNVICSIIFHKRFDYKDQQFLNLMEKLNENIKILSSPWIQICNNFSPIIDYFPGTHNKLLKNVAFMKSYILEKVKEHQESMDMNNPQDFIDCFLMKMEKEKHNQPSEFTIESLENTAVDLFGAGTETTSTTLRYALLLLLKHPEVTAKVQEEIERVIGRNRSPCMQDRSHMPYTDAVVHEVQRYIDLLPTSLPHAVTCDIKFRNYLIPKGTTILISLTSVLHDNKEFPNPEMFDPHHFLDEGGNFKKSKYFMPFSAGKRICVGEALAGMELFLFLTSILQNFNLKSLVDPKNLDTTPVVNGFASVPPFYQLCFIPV
# CYP2C9 inhib: blockers of cytochrome P450 2C9 activity – biochemical, luminescence, ADME assay, primary screen; inhibition, % at 5 µM; P11712; 96,000 tested, 20% active; CYP2C9 Supersomes, luciferin-H conversion;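 active means blocking of liver enzyme CYP2C9 beyond about 50% at 5 µM, limit read from the data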
# CYP2C19 activ: human CYP2C19 activators, primary screen, biochemical, luminescence; Cytochrome P450 2C19 (Homo sapiens), P33261; recombinant CYP2C19, luciferin-H EGE luminescence; active compounds read high; 0 = fully inhibited enzyme, 1 = untreated enzyme; activation factor at 5 µM; 96,000 tested, under 10 active; AID 1025, 2008;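 active means activation factor of at least 2 at 5 µM in the primary screen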;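 further: 0 = wells with 2.5 mM tranylcypromine and 1 = vehicle-only wells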
# Measles CPE: compounds protecting cells from measles virus cytopathic effect, primary screen, measles RdRp inhibitor project, single point, MLSMR library, absorbance; Measles virus-infected cells, CPE protection; protection (pct of control), % at 4 µM; 140,000 tested, 1.5% active; AID 841, 2007; in the data active means protection mostly above about 24%, no sharp cut-off; inactive means mostly below about 26%
# An asterisk follows results filed as active; nt = no result given. Shown are actives, neighbours in structure and some others; about 22% of the full set was active somewhere.
SMILES,CYP2C19 inh,CYP2C9 act,CYP2C9 inhib,CYP2C19 activ,Measles CPE
CCCn1nc2cc(C(=O)NCc3ccc4c(c3)OCO4)ccc2c1OCC,32,0.6,40,0.7,4
O=C(CSc1ccc(C(F)(F)F)cc1[N+](=O)[O-])Nc1ccccc1,15,1,2,0.9,14
CCCn1c(SCC(=O)N2c3ccccc3CC2C)nnc1-c1ccco1 (stereo not drawn),nt,nt,nt,nt,11
CCOc1ccccc1NC(=O)C1CCN(S(=O)(=O)c2cccc3cccnc23)CC1,93*,1.6,-58,0.1,0
COc1ccc(Sc2ccccc2CN(C)C)cc1OC,57*,0.7,26,0.4,14
CCOC(=O)Cc1csc(NC(=O)c2c(-c3c(F)cccc3Cl)noc2C)n1,51*,0.3,70*,0.5,5
Cn1c(-c2ccc(F)cc2)cnc1NCc1ccc(C#N)cc1,64*,0.4,57*,0.4,6
Cc1cc2c(cc(C(=O)N3CCC(C(=O)N4CCCC4)CC3)n2Cc2c(F)cccc2Cl)o1,96*,0.2,78*,0,4
CNC(=O)CSc1nnc(-c2ccc(S(=O)(=O)N3CCCC3)cc2)n1-c1cccc(C)c1C,18,0.1,88*,0.8,27
Cc1cccc(C(=O)NC(=S)Nc2ccc(S(=O)(=O)N(C)c3ccccc3)cc2)c1,31,0.3,66*,0.7,12
O=C(O)c1cc(-c2ccncc2)nc2ccc(S(=O)(=O)N3CCOCC3)cc12,7,0.4,60*,0.9,15
COCCCNC(=O)c1c(N)n(-c2cccc(S(N)(=O)=O)c2)c2nc3ccccc3nc12,16,0.9,9,0.8,42*
CCOC(=O)CSC1=C(C#N)C(c2ccccc2C)C2=C(CCCC2=O)N1 (stereo not drawn),50*,0.2,79*,0.5,4
CC(C)n1nnnc1SCC(=O)NCc1ccc2c(c1)OCO2,46,0.6,40,0.5,8
Cc1ccc(/C=N/NC(=O)CCCOc2ccc(Cl)cc2Cl)cc1[N+](=O)[O-],9,0.7,32,0.9,7
COc1ccc(S(=O)(=O)N2CCN(c3ccc4nnc(-c5ccccc5)n4n3)CC2)cc1,76*,0.1,87*,0.2,17
CCOC(=O)C1=C(C)NC(C)=C(C(=O)OC)C1c1cccc(Cl)c1Cl (stereo not drawn),nt,nt,nt,nt,4
c1ccc(CNc2nc3ccccc3n3cnnc23)cc1,28,0.8,20,0.7,3
COc1ccccc1S(=O)(=O)Cc1ccc(C(=O)N2CCN(c3cccc(Cl)c3)CC2)o1,53*,0.6,37,0.5,15
CC1CCCCN1Cc1ccc(-c2nnn(CC(=O)NC3CCCCC3)n2)cc1 (stereo not drawn),nt,nt,nt,nt,4
COc1ccccc1NC(=O)c1ccc(S(=O)(=O)N2CCOCC2)cc1,14,3.5*,-249,0.9,7
Cc1cccc2c1nc(-c1ccccc1)n1cnnc21,18,0.9,6,0.8,7
Cc1cccc(-n2nnnc2SCC(=O)c2cc(C)n(Cc3ccco3)c2C)c1,46,2.6*,-158,0.5,16
Cc1ccc(CNC(=O)c2cc3c(=O)n4ccccc4nc3n(Cc3ccco3)c2=N)cc1,10,0.4,56*,0.9,nt
COc1cccc(-c2cc(C(=O)NCCCn3ccnc3)no2)c1,80*,0.3,71*,0.2,9
SMILES,CYP2C19 inh,CYP2C9 act,CYP2C9 inhib,CYP2C19 activ,Measles CPE
Cc1ccc(S(=O)(=O)Oc2cccc(N3C(=O)C4CC=CCC4C3=O)c2)cc1 (stereo not drawn),16,1.4,-38,0.8,5
Cc1oc(C(C)(C)C)cc1C(=O)N1CCCC1C(=O)O (stereo not drawn),nt,nt,nt,nt,26*
O=C(O)CCN1C(=O)c2ccc(Oc3ccc4c(c3)C(=O)N(CCC(=O)O)C4=O)cc2C1=O,3,1.1,-11,1,21
COCCCNC(=O)CN1CCN(Cc2ccc(Cl)cc2)C1=O,5,1.1,-9,0.9,2
CC1(C)CC(=O)c2c(-c3cccs3)n[nH]c2C1,79*,0.5,52*,0.2,3
CCOc1ccccc1NC(=O)C1CCCN(C(=O)NCc2ccccc2)C1 (stereo not drawn),51*,1.8,-78,0.5,13
CS(=O)(=O)N(CC(=O)Nc1ccccc1C(=O)NCc1ccccc1)c1ccc2c(c1)OCCO2,36,0.1,94*,0.6,4
O=C(CN1CCCCC1)Nc1ccc(S(=O)(=O)N2CCCCCC2)cc1,-2,0.9,13,1,5
CCC(C(=O)NC(C)CCc1ccco1)n1nc(C)n2c(cc3occc32)c1=O (stereo not drawn),nt,nt,nt,nt,2
C=CCn1c(NC(=O)c2ccc(Br)o2)c(C(=O)OCC)sc1=S,25,0.1,88*,0.7,8
Nc1nnc(Cc2ccc(Cl)c(Cl)c2)s1,58*,0.9,8,0.4,12
O=C(COC(=O)c1cncc(Br)c1)NC1CC1,-4,1,-2,1,0
CC(=O)Nc1ccc(-c2csc(NC(=O)C3CCN(S(=O)(=O)c4cccs4)CC3)n2)cc1,nt,nt,nt,nt,68*
CC(CCc1ccccc1)NC(=O)CN1CCN(Cc2ccccc2)C1=O (stereo not drawn),8,0.8,23,0.9,22
C=CCNC(=O)c1cc(-c2ccc(Br)cc2)on1,-14,1,-2,1.1,63*
Cc1ccc(/C=N/n2c(-c3ccncc3)n[nH]c2=S)cc1,nt,nt,nt,nt,16
COc1cc(OC)c(C2CC(=O)N3CN(c4ccccc4)CSC3=C2C#N)cc1OC (stereo not drawn),15,0.6,38,0.9,19
CCOc1ccc(N2CC(C(=O)Nc3ccc(S(=O)(=O)N4CCOCC4)cc3)CC2=O)cc1 (stereo not drawn),22,0.4,57*,0.8,21
COc1cccc(NC(=O)CC2COc3ccccc3O2)c1 (stereo not drawn),49,0.8,24,0.5,9
CCCc1cc(=O)oc2cc(C)cc(O)c12,25,1.3,-31,0.7,26
COc1ccc(C(=O)/C=C/c2cccs2)c(OC(=O)c2cccc([N+](=O)[O-])c2)c1,6,0.5,50*,0.9,7
Nc1ccc(SC(F)(F)F)cc1C(=O)c1ccccc1,32,0.7,33,0.7,3
CC(=Nc1cccc(O)c1)c1sc2ccccc2c1O,-4,1,-3,1,6
CCOc1ccccc1C1C(C(=O)Nc2ccccc2OC)=C(C)Nc2nnnn21 (stereo not drawn),88*,0.5,52*,0.1,42
COC(=O)CCc1c(C)nn(-c2ccccc2)c1C,26,1,4,0.7,7
CCOC(=O)c1oc2ccc(CNC(C)(C)C)c(Cl)c2c1C,nt,nt,nt,nt,8
O=C(NCc1ccco1)c1nn2c(C(F)(F)F)cc(-c3cccs3)nc2c1Cl,11,0.5,55*,0.9,3
